# Assay results taken from PubChem BioAssay (NCATS).
# Inconclusive results are not listed. Values without a mark were called inactive. Calls follow the shape of the dose curve; as a rule, active = well fitted inhibition curve with a large enough effect; inconclusive = small, poorly fitted or top-dose-only effect, or effect the other way; inactive = flat fitted curve, though single readings scatter.
# Molecular target: ATP-dependent 6-phosphofructokinase (Trypanosoma brucei brucei) (UniProt O15648)
# Test: qHTS Assay to Find Inhibitors of T. brucei phosphofructokinase: hit validation (AID 492961);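 also: luminescence reports ADP formed as PFK phosphorylates fructose-6-phosphate with ATP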
# Conditions: T. brucei PFK, ADP-Glo luminescence; series mostly up to 51.4 µM; activity change, negative = inhibition: at the top concentration
# Procedure, shortened: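 Inhibition of parasite PFK is measured as reduced ADP formation, quantified via luciferase after ATP depletion. Assay used 0.1 mM ATP, 0.5 mM F6P, 1.25 nM enzyme, 45 min incubation.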
# % is scaled to controls: 0 for no effect and ±100 for the full control effect.
# ATP-dependent 6-phosphofructokinase (Trypanosoma brucei brucei), sequence (O15648 whole entry, looked up): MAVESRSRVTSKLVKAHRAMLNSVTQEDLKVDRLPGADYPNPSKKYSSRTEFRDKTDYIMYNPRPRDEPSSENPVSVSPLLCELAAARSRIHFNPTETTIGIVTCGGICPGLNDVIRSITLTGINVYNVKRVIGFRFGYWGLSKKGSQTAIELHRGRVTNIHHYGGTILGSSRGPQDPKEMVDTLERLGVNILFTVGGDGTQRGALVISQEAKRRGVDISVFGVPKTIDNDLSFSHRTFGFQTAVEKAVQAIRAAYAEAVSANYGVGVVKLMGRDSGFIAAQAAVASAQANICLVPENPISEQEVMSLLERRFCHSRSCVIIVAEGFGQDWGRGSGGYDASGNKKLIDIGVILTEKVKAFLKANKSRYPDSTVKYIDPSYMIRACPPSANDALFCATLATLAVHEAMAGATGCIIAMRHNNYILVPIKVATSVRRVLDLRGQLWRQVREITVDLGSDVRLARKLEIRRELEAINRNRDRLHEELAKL
row,SMILES,"activity change, negative = inhibition"
1,Cc1cccc(C)c1OCC(=O)N[C@@H](Cc1ccccc1)[C@@H](O)C[C@H](Cc1ccccc1)NC(=O)[C@H](C(C)C)N1CCCNC1=O,13.2%
2,CN(C)C(=O)COC(=O)Cc1ccc(OC(=O)c2ccc(N=C(N)N)cc2)cc1,8.7%
3,C[Se]CCC(N)C(=O)O (centres undefined),6.71%
4,O=C(OC1C[C@H]2CC[C@@H](C1)[N+]21CCCC1)C(O)(c1ccccc1)c1ccccc1 (some centres undefined),3.61%
5,O=C(O)CCNC(=O)c1ccc(N=Nc2ccc(O)c(C(=O)O)c2)cc1,3.33%
6,CC1=C(C)C(=O)C(C(CCCCCC(=O)O)c2ccccc2)=C(C)C1=O (centres undefined),-7.02%
7,CCOc1cc(CC(=O)N[C@@H](CC(C)C)c2ccccc2N2CCCCC2)ccc1C(=O)O,6.63% [at 24.3 µM]
8,CN(c1nccc(=O)[nH]1)C1CCN(c2nc3ccccc3n2Cc2ccc(F)cc2)CC1,-3.18%
9,N[C@@H](Cc1cc(I)c(Oc2cc(I)c(O)c(I)c2)c(I)c1)C(=O)O,11.1%
10,CCCCCCCCCCCCCCCCCCCCCCO,-2.19%
11,CCCc1cc(=O)[nH]c(=S)[nH]1,7.26%
12,O=P(O)(O)C(O)(Cn1ccnc1)P(=O)(O)O,13.3%
13,Cc1nc(Nc2ncc(C(=O)Nc3c(C)cccc3Cl)s2)cc(N2CCN(CCO)CC2)n1,0%
14,CN1C(C(=O)Nc2ccccn2)=C(O)c2sccc2S1(=O)=O,0.278% [at 24.3 µM]
15,C=C(c1ccc(C(=O)O)cc1)c1cc2c(cc1C)C(C)(C)CCC2(C)C,-0.642%
16,O=c1oc2cc(O)ccc2s1,-18.5%
17,CCOC(=O)c1c(C)n(C)c2ccc(O)cc12,-4.23%

row,SMILES,"activity change, negative = inhibition"
1,CCN(CC)CCOc1ccc(Cc2ccccc2)cc1,-4.76%
2,C=CCc1cc(OC)c(O)c(C(=O)NCCO)c1,4.49%
3,Nc1cccc2c1CN(C1CCC(=O)NC1=O)C2=O (centres undefined),-7.14%
4,CN1CCC(=C2c3ccccc3CCc3sccc32)CC1,-0.977%
5,CCN(CCO)CCCC(C)Nc1ccnc2cc(Cl)ccc12 (centres undefined),-11.8%
6,CNC[C@@H](O)[C@@H](O)[C@H](O)[C@H](O)CO,-3.28%
7,COCCCOc1ccnc(CS(=O)c2nc3ccccc3[nH]2)c1C (centres undefined),-2.71%
8,O=C1CCc2ccc(OCCCCN3CCN(c4cccc(Cl)c4Cl)CC3)cc2N1,-8.34%
9,O=C(NCCO[N+](=O)[O-])c1cccnc1,1.01%
10,COC(=O)C1=C(C)NC(C)=C(C(=O)OCCCN2CCC(c3ccccc3)(c3ccccc3)CC2)C1c1cccc([N+](=O)[O-])c1 (centres undefined),3.65%
11,CS(=O)(=O)OCCCCOS(C)(=O)=O,-12.3%
12,CC[C@]1(O)C[C@H]2CN(CCc3c([nH]c4ccccc34)[C@@](C(=O)OC)(c3cc4c(cc3OC)N(C=O)[C@H]3[C@@](O)(C(=O)OC)[C@H](OC(C)=O)[C@]5(CC)C=CCN6CC[C@]43[C@@H]65)C2)C1,-6.47%
13,N=C(N=C(N)N)N1CCOCC1,-6.33% [at 24.3 µM]
14,COc1ccc(C2(C#N)CCC(C(=O)O)CC2)cc1OC1CCCC1 (centres undefined),-17.6%
15,CCCCc1ccc2nc(NC(=O)OC)[nH]c2c1,-5.05% [at 24.3 µM]
16,CN(C)CCc1c[nH]c2ccc(Cn3cncn3)cc12,-13%
17,Cn1c(NCCN(CCO)CCCc2ccc([N+](=O)[O-])cc2)cc(=O)n(C)c1=O,-7.85%
